Screening data deposited in PubChem BioAssay by National Center for Advancing Translational Sciences (NCATS).
Hits are enriched below; roughly 14% of the tested compounds scored in any of these assays.
FBPA Giardia inh: inhibitors of Giardia lamblia fructose-1,6-bisphosphate aldolase; A8B2U2; purified Giardia FBPA; Potency, µM (highest dose often 59.6 µM), inactives show at the highest dose activity, negative = inhibition, usual class: inhibitors; 0.71% of 290,000 active; AID 2451; also: potency is read from the fitted curve at half-maximal effect; nearly all actives have a fitted effect of over 55% in size
Target sequence (A8B2U2 whole entry, looked up): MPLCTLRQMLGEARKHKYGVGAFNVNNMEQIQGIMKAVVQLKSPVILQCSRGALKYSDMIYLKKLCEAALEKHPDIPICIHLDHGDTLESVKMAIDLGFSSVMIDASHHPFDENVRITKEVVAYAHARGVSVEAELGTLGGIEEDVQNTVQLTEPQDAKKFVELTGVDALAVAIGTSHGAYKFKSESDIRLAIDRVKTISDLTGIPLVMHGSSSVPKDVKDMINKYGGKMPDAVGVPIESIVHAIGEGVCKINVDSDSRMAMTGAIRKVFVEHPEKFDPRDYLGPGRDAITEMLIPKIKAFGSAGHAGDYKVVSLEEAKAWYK
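40 nM FBPA preincubated 10 min at RT with compound (up to 57.5 uM final), then substrate plus GAPDH/TPI/NAD/arsenate coupling and diaphorase/resazurin added. Fluorescence read after 20 min at RT, 525/598 nm.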
HCMV inh: inhibitors of human cytomegalovirus | HFF cells, HCMV-luciferase reporter, 72 h; hits give low values | 4.5% of 410,000 active | activity change, negative = inhibition, % at 57.5 µM; in the data active = activity change below about -60%; inconclusive = no clear call, values can overlap the other calls; inactive = above about -39%
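HFF cells seeded 16 h at 37C, treated with compounds, infected with luciferase-reporter HCMV at MOI 1 PFU/cell; luciferase read at 72 h post infection, normalized to buffer-only and Salinomycin controls.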
Pf growth 96h: P. falciparum growth inhibition at 96 hours; P. falciparum luciferase reporter growth, 96 h; Potency, µM (series often up to 28.7 µM), inactives show top-dose activity change, negative = inhibition, usual class: inhibitors; 6.9% of 320,000 active; AID 504834; also: potency is read from the fitted curve at half-maximal effect
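Readout is luminescence from an integrated firefly luciferase in P. falciparum. Red cells, 2% hematocrit and 0.05% parasitemia final, were cultured with compound through two parasite generations (96 hours) at 37 C, 5% CO2.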
Pf growth 48h: P. falciparum growth inhibition at 48 hours (one generation); P. falciparum luciferase growth in erythrocytes, 48 h; 5.9% of 310,000 active; AID 504832; Potency, µM (top dose mostly 28.7 µM), inactives show at the top dose activity change, negative = inhibition, most hits filed as inhibitors; also: potency is read from the fitted curve at half-maximal effect
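Here the parasites carry a stable luciferase gene and grow inside erythrocytes in Albumax-based RPMI medium with compound for one erythrocytic cycle. Activity is scored as loss of luminescent signal.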
Sm TGR block: blocks Schistosoma mansoni thioredoxin glutathione reductase; AID 485364; 3% of 360,000 active; Q962Y6; Potency, µM (top dose mostly 114 µM), without a hit: top-dose activity change, negative = inhibition, most hits filed as inhibitors; purified TGR, DTNB reduction, TNB absorbance 405 nm; also: potency is read from the fitted curve at half-maximal effect; nearly all actives have a fitted effect of over 60% in size
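First, TGR (20 nM dispensed) and NADPH were mixed with compound. Second, a 15 min room-temperature incubation followed. Third, further NADPH and then DTNB were added to start the reaction. Finally, TNB absorbance was monitored kinetically.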
Starred values were filed as active, the others as inactive; ! = not confirmed by another sample; [ ] = dose if it differs, or a comment. Unless noted, calls follow the shape of the dose curve; as a rule, active = well fitted curve in the direction sought with a large enough effect; inconclusive = small, poorly fitted or top-dose-only effect, or another doubt; inactive = no such curve, though single readings can be large; an effect the other way counts as inactive or inconclusive. % is scaled to controls: 0 for no effect and ±100 for the full control effect.

Results for COc1ccccc1N1CCN(C(C)C(=O)Nc2ccc(S(=O)(=O)N3CCOCC3)cc2)CC1 (centres undefined) ?
FBPA Giardia inh: 4%; HCMV inh: 2; Pf growth 96h: inconclusive; Pf growth 48h: 35%; Sm TGR block: -4%

What do the screens show for `CC(=O)Nc1cc(-c2ccc(CO)cc2)cn2c(-c3ccc(F)cc3)cnc12`?
HCMV inh: -21

How did O=S(=O)(Nc1ccccc1O)c1ccc(Cl)nc1 do in these assays?
FBPA Giardia inh: -6%; HCMV inh: 5; Pf growth 96h: 19%; Pf growth 48h: 6%; Sm TGR block: 0%

What do the screens show for `O=C(OC1C[C@@H]2CC3C[C@H](C1)N2CC3=O)c1c[nH]c2ccccc12` (some centres undefined)?
Pf growth 96h: 13µM*; Pf growth 48h: 13µM*

How did O=C(CN(Cc1ccco1)S(=O)(=O)c1cccs1)Nc1ccccc1C(F)(F)F do in these assays?
FBPA Giardia inh: -2%; HCMV inh: -11; Pf growth 96h: inconclusive; Pf growth 48h: -6%; Sm TGR block: 20µM*

How did Cc1nnc(SCc2nnc(-c3ccc(Cl)cc3)o2)n1-c1ccccc1 do in these assays?
FBPA Giardia inh: 4%; HCMV inh: 7; Pf growth 48h: inconclusive; Sm TGR block: 8%

Results for c1ccc(CNc2cc(-c3ccoc3)ncn2)cc1 ?
FBPA Giardia inh: -23%

What do the screens show for `COCCn1c(SCc2cnc(-c3ccccc3)s2)nnc1-c1ccncc1`?
FBPA Giardia inh: 2%; HCMV inh: -7; Pf growth 96h: 9.3µM*; Pf growth 48h: inconclusive; Sm TGR block: -25%

How did CN(C)S(=O)(=O)c1cccc(C(=O)NCc2ccco2)c1 do in these assays?
FBPA Giardia inh: 4%; HCMV inh: 6; Pf growth 96h: -8%[5.75 µM]; Pf growth 48h: -6%; Sm TGR block: 45µM*

Results for CCOC(=O)C1(Cc2ccc(Cl)cc2)CCN(C(=O)c2sc(C)nc2C)CC1 ?
FBPA Giardia inh: 4%; HCMV inh: -76*; Pf growth 96h: inconclusive; Pf growth 48h: inconclusive; Sm TGR block: 0%

What do the screens show for `Cc1cc(F)ccc1NC(=O)Cn1nc(N2CCN(c3ccccc3)CC2)ccc1=O`?
HCMV inh: -26; Sm TGR block: -14%

What do the screens show for `O=C(OCC(=O)N1CCCCC1)c1c[nH]c2ccccc12`?
HCMV inh: -12; Pf growth 96h: 244%; Pf growth 48h: 129%; Sm TGR block: -7%

Results for COC(=O)c1ccc(CN2C(=O)C3CCCCC3C2=O)o1 (centres undefined) ?
FBPA Giardia inh: -1%; HCMV inh: 6; Pf growth 96h: 60%; Pf growth 48h: 3.3µM*; Sm TGR block: -13%

What do the screens show for `COc1cccc(C(=O)NCCS(=O)(=O)NCc2ccco2)c1`?
HCMV inh: -68*; Pf growth 96h: 66%; Pf growth 48h: 40%; Sm TGR block: inconclusive

Results for O=C(NNC(=O)c1ccc(O)c(Cl)c1)c1cccc(S(=O)(=O)N2CCOCC2)c1 ?
HCMV inh: -3; Pf growth 96h: 38%; Pf growth 48h: -1%; Sm TGR block: inconclusive

How did CCC(C(=O)Nc1c(C)cccc1C)n1c(-c2ccc(=O)[nH]c2)nc2ccccc21 (centres undefined) do in these assays?
HCMV inh: 74

What do the screens show for `CC(=O)OC1C=C[C@@H](OC(C)=O)C1` (some centres undefined)?
FBPA Giardia inh: 7%

How did Cc1oc(-c2ccccc2F)nc1CS(=O)(=O)CC(=O)NCCCN1CC(C)CC(C)C1 (centres undefined) do in these assays?
HCMV inh: -23; Pf growth 96h: inconclusive; Pf growth 48h: inconclusive; Sm TGR block: 0%

How did O=[N+]([O-])c1nn(-c2ccc(Cl)cc2)n(O)c1=NCc1ccccc1 do in these assays?
FBPA Giardia inh: -9%; HCMV inh: 0; Pf growth 96h: 23%; Pf growth 48h: 172%; Sm TGR block: -8%

Results for Cc1nc(-c2cccc(NC(=O)c3cccc(S(=O)(=O)N4CCCC4)c3)c2)cs1 ?
HCMV inh: inconclusive; Pf growth 96h: inconclusive; Pf growth 48h: 12µM*; Sm TGR block: -20%

Results for COc1ccc(NC(=O)Nc2nnc(N3CCCCCC3)s2)c(OC)c1 ?
HCMV inh: 37; Sm TGR block: 2%

How did COc1cc(C2C(C#N)=C(C)NC(C)=C2C#N)cc(OC)c1OC do in these assays?
FBPA Giardia inh: -3%; HCMV inh: -1; Pf growth 96h: 12µM*; Pf growth 48h: 9.3µM*; Sm TGR block: 2%

What do the screens show for `O=C(NN=Cc1ccc(Cl)cc1Cl)C1CC1`?
HCMV inh: 34

What do the screens show for `O=C(Nc1ccc(Cl)cc1)N[C@H]1CC[C@@]23CCCN2C(=O)CCC[C@H]3C1Cc1ccccc1` (some centres undefined)?
HCMV inh: 16

What do the screens show for `CCc1ccccc1NC(=O)N1CC(CC)Oc2ccc(Cl)cc21` (centres undefined)?
HCMV inh: -61*; Sm TGR block: -2%

What do the screens show for `C=C(C)c1cccc(C(C)(C)NC(=O)N2CCN(CC)CC2)c1`?
FBPA Giardia inh: 0%; HCMV inh: 36; Pf growth 48h: -11%; Sm TGR block: 1%

How did COC(=O)C[C@@H]1CC[C@@H](NC(C)=O)[C@@H](CO)O1 do in these assays?
HCMV inh: 58

What do the screens show for `COc1ccc(Cl)cc1N1CC(c2nc3ccccc3[nH]2)CC1=O` (centres undefined)?
FBPA Giardia inh: -1%; HCMV inh: -99*; Pf growth 96h: -19%; Pf growth 48h: -1%; Sm TGR block: -1%

How did Cc1ccc(NCc2nnc(SCC(N)=O)n2CC2CCCO2)c(C)c1 (centres undefined) do in these assays?
FBPA Giardia inh: -3%; HCMV inh: 25; Pf growth 96h: 13µM*; Pf growth 48h: -9%; Sm TGR block: 1%

Results for O=[N+]([O-])c1nn(-c2ccccc2)n(O)c1=NCc1ccc2c(c1)OCO2 ?
FBPA Giardia inh: -1%; HCMV inh: 87; Pf growth 96h: inconclusive; Pf growth 48h: -24%; Sm TGR block: 11%

What do the screens show for `O=[N+]([O-])c1nn(-c2ccc3c(c2)OCCO3)n(O)c1=Nc1ccc(Cl)cc1`?
FBPA Giardia inh: -8%; HCMV inh: -91*; Pf growth 96h: inconclusive; Pf growth 48h: 15%; Sm TGR block: 35µM*

Results for NC(N)=NC(=O)c1nc(Cl)c(N2CCCCCC2)nc1N ?
FBPA Giardia inh: -8%; HCMV inh: -22; Pf growth 96h: 9.3µM*; Pf growth 48h: 4.7µM*; Sm TGR block: -3%

How did Cc1cccc(CS(=O)(=O)c2ncc(Cl)c(C(=O)Nc3nc4ccc(F)cc4s3)n2)c1 do in these assays?
HCMV inh: -60*; Sm TGR block: -28%

How did NC1=C(Br)C(=O)c2ccccc2C1=O do in these assays?
FBPA Giardia inh: inconclusive; HCMV inh: -86*; Pf growth 96h: 1µM*; Pf growth 48h: 2.6µM*; Sm TGR block: inconclusive
